Source: PubChem BioAssay (EPA / NIEHS)
Several values for one entry are separate records, joined by “and”; a condition that tells them apart may be missing. Equal entries are not always repeated. Some compounds were tested as several samples or in several runs, with calls that do not always agree. Activity calls are given as the source filed them. Rule for the calls: active = hit-call score of the fitted dose curve at least 0.9, where 1 is the maximum; inactive = score below 0.9.

read-out: Keratin 19 (KRT19), KRT19 (gene 3880); assay: LTEA_HepaRG_KRT19: Life Technologies and Expression Analysis (LTEA) Assay for Keratin 19 (KRT19) using HepaRG (AID 2283512); conditions: mRNA level, 48 h; actives raise or lower the signal
Procedure: LTEA_HepaRG is a cell based, multiplexed-readout assay that uses HepaRG, a human liver cell line, with measurements taken at 48 hours after chemical dosing on a 96-well plate.LTEA_HepaRG_KRT19 is one of 102 assay component(s) measured in the LTEA HepaRG cell culture assay. It is a marker of Cell proliferation, survival, death.Data from the assay component LTEA_HepaRG_KRT19 was analyzed into 1 endpoint. This assay endpoint, LTEA_HepaRG_KRT19, was analyzed with bidirectional fitting relative to DMSO as the negative control and baseline of activity. Using a type of inducible reporter, measures of mRNA induction for gain or loss-of-signal activity can be used to understand regulation of transcription factor activity. To generalize the intended target to other relatable targets, this assay endpoint is annotated to the filaments intended target family, where the subfamily is keratin.
A total of 1060 chemcials from the ToxCast library were tested in eight-point concentration-response experiments. Cell culture and cytotoxicity assays were conducted at Thermo Fisher Scientific's Custom Services facility (Madison, WI). A single lot of human HepaRG cells (Thermo Fisher Scientific, Frederick, MD) was used for the cell culture experiments. 96-well format collagen type I coated plates of human HepaRG cells were prepared using established methods. Briefly, cryopreserved HepaRG cells were thawed, plated at a density of approximately 100,000 cells/well in HepaRG Thaw, Plate, and General Purpose media (HPRG770, Thermo Fisher Scientific), and incubated for 48 hours. 0.5% DMSO was selected as vehicle control to balance the requisite need of DMSO in HepaRG cultures to maintain differentiation (for example, baseline metabolism, proportions of hepatocytes vs. cholangiocytes), while enabling further hepatic receptor pathway activation (for example, PXR and CAR) in response to chemical exposure. 48 hours after plating, the culture medium was replaced with HepaRG Serum-Free Incudtion Media. Cells were exposed to each test chemical in duplicate and maintained in CO2 incubators for another 48 hours. Chemical plates were thawed to room temperature and 200x concentrations of treatment groups were prepared. 8-point conentration-reponse curves were made with the highest exposure at 100 uM, followed by half-log dilutions, all in 0.5% DMSO. Each test plate contained variouse controls, induction positive controls (1mM phenobarbital), cytotoxicity positive controls ([…] aflatoxin B1), vehicle controls (0.5% DMSO), and total lysis controls (0.5% DMSO). Cell morphology images were taken using an Essen IncuCyte FLR automated microscope, with six 96-well plates imaged in about 24 minutes. Images were captured and exported and JPEG files. Spent culture media was transfered to black-well plates for the LDH assay, and remaining media was sorted at -80 C for later use. Cells were treated with RLT buffer and frozen until shipped for gene expression analysis. Total RNA was isolated from the cell suspension in 75 uL of Buffer RLT (Qiagen, Germantown, MD 20874) by Quintiles/Expression Analysis (Durham, NC) using a custom isolation procedure. Total RNA from each plate well was transferred to a preamplification plate. Fluidigm's 96.96 Dynamic ArrayTM (Fluidigm, Amsterdam, the Netherlands) technology was used for gene expression analyses by quantitative reverse transcription polymerase chain reaction (qRT-PCR, performed by Quintiles/Expression Analysis, Durham, NC)89. Standard TaqManTM Assays (Applied Biosystems/ThermoFisher Scientific, Foster City, CA) were used to assess the expression of 93 genes selected based on their selectivity and sensitivity to important hepatic receptors known to be modulated by environmental chemicals; importance in human hepatocyte functionality; and hepatotoxicity. […]

Question: How did the outcome turn out when O=C(O)COc1ccc(Cl)cc1Cl was run?
Answer: inactive

Question: Which outcome does the source give for CC1(C)C(C=C(Cl)Cl)C1C(=O)OC(C#N)c1ccc(F)c(Oc2ccccc2)c1 (stereo not given) here?
Answer: inactive

Question: Which outcome does the source give for O=S(=O)(O)C(F)(F)C(F)(F)C(F)(F)C(F)(F)C(F)(F)C(F)(F)C(F)(F)C(F)(F)F here?
Answer: inactive

Question: And the AC50?
Answer: 33.1 µM (active) and 32.8 µM (active) and 62.9 µM (active)

Question: For CCC(C)(C)C(=O)OC1=C(c2ccc(Cl)cc2Cl)C(=O)OC12CCCCC2, which outcome is on record?
Answer: inactive

Question: How did the outcome turn out when CC(C)(C)C(O)/C(=C\c1ccc(Cl)cc1Cl)n1cncn1 (stereo not given) was run?
Answer: inactive

Question: For CCC(C)(NC(=O)c1cc(Cl)c(C)c(Cl)c1)C(=O)CCl (stereo not given), which AC50 is on record?
Answer: 32.4 µM (active)

Question: With O=C(Nc1ccccc1)Nc1cnns1 as the molecule, how does the AC50 read?
Answer: 50 µM (active)

Question: C[C@H]1[C@H](c2ccc(Cl)cc2)SC(=O)N1C(=O)NC1CCCCC1 was tested. Which AC50 did it give?
Answer: 50 µM (active)

Question: With Cc1[nH]c(=O)n(C(C)(C)C)c(=O)c1Cl as the molecule, how does the AC50 read?
Answer: 50 µM (active)

Question: For OCCOc1ccccc1, which outcome is on record?
Answer: inactive

Question: For Oc1ccc(Cl)cc1Cc1ccccc1, which outcome is on record?
Answer: inactive

Question: And the AC50?
Answer: 50.5 µM (active)

Question: Which outcome does the source give for CNC(=O)Oc1cccc(N=CN(C)C)c1 here?
Answer: inactive

Question: With CNC(=O)Oc1ccccc1OC(C)C as the molecule, how does the outcome read?
Answer: inactive

Question: With CN1CSC(=S)N(C)C1 as the molecule, how does the outcome read?
Answer: inactive

Question: For Oc1cc(Cl)ccc1Oc1ccc(Cl)cc1Cl, which AC50 is on record?
Answer: 69 µM (active)

Question: And the outcome?
Answer: inactive

Question: For CCOC1Oc2ccc(OS(C)(=O)=O)cc2C1(C)C (stereo not given), which AC50 is on record?
Answer: 66 µM (active)

Question: For CCc1ccc(C(=O)NN(C(=O)c2cc(C)cc(C)c2)C(C)(C)C)cc1, which outcome is on record?
Answer: inactive

Question: CCCN(CCOc1c(Cl)cc(Cl)cc1Cl)C(=O)n1ccnc1 was tested. Which AC50 did it give?
Answer: 12.7 µM (active)

Question: How did the outcome turn out when CCOCN(C(=O)CCl)c1c(C)cccc1CC was run?
Answer: inactive

Question: Which AC50 does the source give for O=[N+]([O-])c1c(Cl)c(Cl)c(Cl)c(Cl)c1Cl here?
Answer: 38.6 µM (active)

Question: Which outcome does the source give for CC(C)N(C(=O)COc1nnc(C(F)(F)F)s1)c1ccc(F)cc1 here?
Answer: inactive

Question: With Clc1ccccc1-c1nnc(-c2ccccc2Cl)nn1 as the molecule, how does the AC50 read?
Answer: 21.5 µM (active)

Question: With CC[C@H](C)[C@H]1O[C@]2(C=C[C@@H]1C)C[C@@H]1C[C@@H](C/C=C(\C)[C@@H](O[C@H]3C[C@H](OC)[C@@H](O[C@H]4C[C@H](OC)[C@@H](O)[C@H](C)O4)[C@H](C)O3)[C@@H](C)/C=C/C=C3\CO[C@@H]4[C@H](O)C(C)=C[C@@H](C(=O)O1)[C@]34O)O2 (tested in a mixture with another compound) as the molecule, how does the AC50 read?
Answer: 7.94 µM (active)

Question: How did the outcome turn out when O=S1OCC2C(CO1)C1(Cl)C(Cl)=C(Cl)C2(Cl)C1(Cl)Cl (stereo not given) was run?
Answer: inactive

Question: With CCCN(CCC)c1c([N+](=O)[O-])cc(C(F)(F)F)cc1[N+](=O)[O-] as the molecule, how does the outcome read?
Answer: inactive

Question: How did the outcome turn out when CNC(=O)/C=C(\C)OP(=O)(OC)OC was run?
Answer: inactive

Question: Which outcome does the source give for O=C(NC(=O)c1c(F)cccc1F)Nc1ccc(OC(F)(F)C(F)OC(F)(F)F)c(Cl)c1 (stereo not given) here?
Answer: inactive

Question: How did the outcome turn out when O=[N+]([O-])/N=C1\NCCN1Cc1ccc(Cl)nc1 was run?
Answer: inactive

Question: ClC1C(Cl)C(Cl)C(Cl)C(Cl)C1Cl (stereo not given) was tested. Which outcome did it give?
Answer: inactive

Question: CC(C)(C)C(O)C(Oc1ccc(Cl)cc1)n1cncn1 (stereo not given) was tested. Which outcome did it give?
Answer: inactive

Question: With O=C(O)C(F)(F)C(F)(F)C(F)(F)C(F)(F)C(F)(F)C(F)(F)C(F)(F)F as the molecule, how does the outcome read?
Answer: inactive

Question: CCC(C)Nc1c([N+](=O)[O-])cc(C(C)(C)C)cc1[N+](=O)[O-] (stereo not given) was tested. Which outcome did it give?
Answer: inactive

Question: With COP(=S)(OC)Oc1ccc([N+](=O)[O-])cc1 as the molecule, how does the outcome read?
Answer: inactive

Question: For CNC(=O)CSP(=S)(OC)OC, which outcome is on record?
Answer: inactive

Question: With COP(=S)(OC)Oc1ccc(SC)c(C)c1 as the molecule, how does the outcome read?
Answer: inactive

Question: How did the outcome turn out when O=C(O)CCCOc1ccc(Cl)cc1Cl was run?
Answer: inactive

Question: CC(C)OC(=O)Nc1cccc(Cl)c1 was tested. Which outcome did it give?
Answer: inactive
